Assay outcomes: PubChem BioAssay, National Center for Advancing Translational Sciences (NCATS)
The list is not random: actives were taken first. Their share in the collection is about 19%.
Gal4-VP16 FLuc: VP16 counterscreen qHTS for inhibitors of ROR gamma transcriptional activity; Drosophila S2 Gal4-VP16 UAS-luciferase, luminescence, 20 h; Potency, µM (highest dose often 53.6 µM), inactives show at the top dose activity, negative = inhibition, actives largely listed as inhibitors; 310,000 tested, 3.5% active; AID 2546, 2010;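 further: Gal4-VP16 expression switched on by copper sulfate through the metallothionein promoter; nearly all actives have a fitted effect of over 50% in size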
TDP1 cell noCPT: qHTS for Inhibitors of human tyrosyl-DNA phosphodiesterase 1 (TDP1): qHTS in cells in absence of CPT. DT40 Tdp1-/- hTDP1 cells, no CPT, ATP luminescence, 48 h. Potency, µM (doses to about 46.2 µM), for inactives: top-dose activity change, negative = growth inhibition, hits mostly inhibitors. 420,000 tested, 15% active; further: nearly all actives have a fitted effect of over 55% in size
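Readout: luminescence from CellTiter-Glo after 30 min in the dark at RT. Cells: DT40 Tdp1-/- with stable hTDP1, 400/well. Exposure: compounds alone, ≥48 hr, 37 °C.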
RORgamma inh: qHTS for inhibitors of ROR gamma transcriptional activity; Potency, µM (series often up to 53.6 µM), without a hit: at the top dose activity change, negative = inhibition, hits mostly inhibitors; 310,000 tested, 5.4% active; Drosophila S2 Gal4-RORgamma UAS-luciferase reporter, 20 h; Nuclear receptor ROR-gamma (Mus musculus), P51450; AID 2551, 2010; further: nearly all actives have a fitted effect of over 60% in size
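Using a luciferase readout, inhibitors were identified by reduced reporter activity in Drosophila cells coexpressing a copper-inducible Gal4–ROR gamma fusion and UAS-driven Photinus luciferase, incubated 20 hr after 700 uM copper sulfate.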
TDP1 inh: qHTS Assay for Inhibitors of Tyrosyl-DNA Phosphodiesterase (TDP1). Tyrosyl-DNA phosphodiesterase 1 (Homo sapiens), Q9NUW8. 350,000 tested, 0.28% active. Potency, µM (highest dose often 130 µM), inactives show at the top dose activity change, negative = inhibition, usual class: inhibitors. AID 485290, 2010. recombinant TDP1, AlphaScreen DNA substrate cleavage; further: nearly all actives have a fitted effect of over 40% in size
Target sequence (Q9NUW8 whole entry, looked up): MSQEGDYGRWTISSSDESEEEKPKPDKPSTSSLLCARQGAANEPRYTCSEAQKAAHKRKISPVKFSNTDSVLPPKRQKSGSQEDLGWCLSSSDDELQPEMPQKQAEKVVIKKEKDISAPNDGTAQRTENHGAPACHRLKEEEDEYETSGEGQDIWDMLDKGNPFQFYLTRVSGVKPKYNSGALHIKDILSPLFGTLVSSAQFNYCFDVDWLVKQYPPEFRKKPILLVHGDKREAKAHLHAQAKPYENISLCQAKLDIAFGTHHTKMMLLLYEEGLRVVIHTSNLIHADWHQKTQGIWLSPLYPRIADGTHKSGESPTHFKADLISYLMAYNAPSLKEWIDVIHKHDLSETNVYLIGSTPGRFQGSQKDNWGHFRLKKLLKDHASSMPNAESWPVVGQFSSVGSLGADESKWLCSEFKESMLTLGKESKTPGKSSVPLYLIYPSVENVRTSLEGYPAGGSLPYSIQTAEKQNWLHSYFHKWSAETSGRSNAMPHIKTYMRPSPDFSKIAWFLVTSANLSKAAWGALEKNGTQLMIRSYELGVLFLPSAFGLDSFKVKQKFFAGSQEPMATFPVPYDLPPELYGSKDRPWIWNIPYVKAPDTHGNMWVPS
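Enzyme-compound mixtures sat 15 min at room temperature, followed by a 5 min reaction with 15 nM final substrate and 10 min with AlphaScreen beads. Recombinant human Tdp1 was used at 1 nM final.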
DT40 TDP1 CPT: qHTS for Inhibitors of human tyrosyl-DNA phosphodiesterase 1 (TDP1): qHTS in cells in presence of CPT. chicken DT40 Tdp1-/-;hTDP1 cells + 20 nM CPT, ATP luminescence, 48 h. 420,000 tested, 12% active. Potency, µM (doses to about 46.2 µM), without a hit: at the highest dose activity change, negative = growth inhibition, most hits filed as inhibitors; further: nearly all actives have a fitted effect of over 55% in size
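Cell growth measured by CellTiter-Glo luminescence after a minimum 48 h, 37 C compound exposure with 20 nM CPT in Tdp1-knockout DT40 cells stably expressing hTDP1, seeded 400/well; qHTS titration format.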
Active calls of the source: *; u = inconclusive; x = no result given; [ ] = another dose, or the depositor's remark. The call rests on the fitted dose curve; in most records, active means well fitted curve in the direction sought with a large enough effect; inconclusive means small, poorly fitted or top-dose-only effect, or another doubt; inactive means no such curve, though single readings can be large; an effect the other way counts as inactive or inconclusive. On the % scale 0 is the no-effect control and ±100 the full control effect; potency means the concentration at half of the fitted maximal effect.

SMILES	Gal4-VP16 FLuc	TDP1 cell noCPT	RORgamma inh	TDP1 inh	DT40 TDP1 CPT
CNC(=O)c1ccc(CN(C)C(=O)/C=C/c2ccc(S(=O)(=O)N3CCCCCC3)cc2)cc1	x	23µM*	x	x	23µM*
Cc1ccc(NC(c2nnc(-c3ccccc3)o2)c2ccccc2F)c([N+](=O)[O-])c1 (centres undefined)	x	23µM*	x	11%	-23%
Cc1ccc(-n2c(=S)[nH]c3nc4c(cc3c2=O)COC(C)(C)C4)cc1	u	-21%	3.5µM*	0%	-3%
O=C(NCc1ccc(F)cc1)c1c2c(nc3ccccc13)C(=O)N(C1CCCCC1)C2	x	u	x	6%	u
Cc1ccc(NC(=O)COC(=O)c2ccc3ncsc3c2)c(C)c1	x	-21%	x	x	12%
CC(/C=N/NC(=O)c1nnn(-c2nonc2N)c1CN1CCCCC1)=C\c1ccccc1	u	u	0%	1%	u
CN=C1S/C(=C\c2cc(C)n(-c3ccccc3F)c2C)C(=O)N1C	18µM*	23µM*	u	12%	15µM*
CSc1ccccc1NC(=O)c1cc(-c2cccnc2)nc2ccc(Br)cc12	-25%	21µM*	-11%	-11%	u
C=CCNS(=O)(=O)c1nc(C)c(Cl)c(C)c1C#N	1%	-1%	1%	0%	-1%
O=C(NC(=S)Nc1ccccc1F)c1ccc(Br)o1	u	-27%	4.5µM*	3%	-12%
CC(=O)c1cc2c(cc1O)OC(C)(C)C=C2	u	-9%	u	22µM*	-6%
O=C(CCc1ccccc1)NC1(Cc2ccccc2)CCN(CCCc2ccccc2)C1=O (centres undefined)	x	8.2µM*	x	-4%	16µM*
O=C(Nc1cc(=O)[nH]c(=O)[nH]1)c1cccc(C(F)(F)F)c1	-3%	-4%	1%	2%	-21%
Cc1ccc(C(=O)C[n+]2ccc(Cc3ccccc3)cc2)cc1	-5%	5.8µM*	12%	-6%	5.8µM*
COC(=O)c1ccccc1NC(=O)Oc1ccc(C(C)C)cc1	-1%	-1%	10%	0%	-21%
COc1c(Cl)cc(C(=O)Nc2ccccc2-c2ccccc2)cc1Cl	-7%	29µM*	-1%	0%	u
O=C1OCc2ccc(NC(=O)c3ccccc3C(=O)O)cc21	-7%	-1%	-15%	5%	-10%
COc1cc(Cl)c(C)cc1NC(=O)c1cnn(-c2ccc(C)cc2)c1-n1cccc1	x	-7%	x	-3%	2%
CC(C)C1C(C#N)=C(N)Oc2n[nH]c(-c3cccs3)c21 (centres undefined)	0%	7%	2%	2%	3%
O=C(NCc1ccccc1)C1CCN(S(=O)(=O)N2CCOCC2)CC1	-9%	-2%	15%	-2%	0%
CCCCC1(C)Nc2ccccc2-c2nc3ccccc3n21 (centres undefined)	13%	u	-21%	3%	16µM*
O=C(/C=C/c1ccc(F)cc1)Nc1nc2n(n1)C(c1ccc(Cl)cc1)C=C(c1ccccc1)N2 (centres undefined)	x	15µM*	x	11%	u
O=C(CC(SCc1ccco1)c1ccc(O)cc1)c1cccs1 (centres undefined)	-14%	23µM*	0.89µM*	10%	u
CCCCNC(=O)C(CC)(ONc1ccccc1C(F)(F)F)c1ccccc1 (centres undefined)	x	u	x	0%	u
Cc1ccc(C)c(S(=O)(=O)N2CCN(C(=O)CCNC(=O)c3ccc(Br)cc3)CC2)c1	x	21µM*	x	0%	23µM*
SMILES	Gal4-VP16 FLuc	TDP1 cell noCPT	RORgamma inh	TDP1 inh	DT40 TDP1 CPT
CCCCCC(=O)Nc1nc(C)c(-c2csc(Nc3ccccc3OC)n2)s1	3%	18µM*	-12%	9%	23µM*
COc1ccc(C(=O)c2ccccc2)cc1CN1CCOCC1	x	-25%	x	x	-23%
O=C(CCC1CCCN(C(=O)CC2=CCCCC2)C1)N1CCN(c2ccccn2)CC1 (centres undefined)	4%	16µM*	8%	2%	u
O=C(C(=O)N1CCN(c2ccncc2)CC1)c1cccc(Br)c1	x	15µM*	x	x	15µM*
O=C(Oc1ccccc1)N1CCC2(CC1)CN(c1ncccn1)C2	u	u	4%	x	u
O=C(/C(C=Nc1ccc(Br)cc1)=C(/O)c1ccco1)C(F)(F)F	-15%	-13%	u	1%	-6%
CN(C)CCN(Cc1ccccc1)c1ccnc(N(C)C)c1C#N	10%	u	1%	-6%	-25%
NNS(=O)(=O)c1ccc(Cc2ncc(C(F)(F)F)cc2Cl)s1	-6%	6%	-2%	5%	-7%
COc1ccc(CN2CCc3c(c(=O)n4ncc(C(=O)N5CCN(c6ccccc6OC)CC5)c4n3C)C2)cc1	x	12µM*	x	4%	16µM*
O=C(NCCCN1CCOCC1)c1ccc2c(c1)N(Cc1ccccc1)CCS2	-1%	23µM*	-9%	10%	u
O=C(COc1ccccc1C(=O)N/N=C\c1ccc(O)c(O)c1)N/N=C/c1ccc(O)c(O)c1	-2%	u	-17%	-7%	16µM*
Fc1ccc(Cn2cnc3ccccc32)cc1	23%	-34%	-34%	1%	-28%
O=C(O)c1cc2c(cc1Br)OCCCO2	-12%	-11%	-9%	1%	-4%
CCOc1ccc(N=Cc2ccc3ccccc3c2)cc1	-11%	-19%	3%	x	-15%
CCCCN1C(=O)C(CC(=O)NCc2cccs2)CC(C(=O)N(C)C)=C1C (centres undefined)	x	-21%	x	x	-3%
O=C(Nc1ccccc1-c1ccccc1)C1CCCC1	-5%	6.5µM*	0%	3%	6.5µM*
O=C(N/N=C\c1cccs1)c1sccc1-n1cccc1	u	-18%	1.3µM*	6%	-1%
O=C(NCCc1nc2ccccc2n1Cc1c(F)cccc1Cl)c1ccco1	x	u	x	9%	u
O=C(Nc1ccc(O)cc1C(=O)O)c1cccc(Br)c1	-3%	3%	-22%	11%	-12%
